Screening results from PubChem.
Only some compounds are listed: those with a hit (about 1.6% of all), similar ones and a draw of the others.
KCNQ2 block: rat KCNQ2 potassium channel inhibitors, primary screen, cell-based, CHO-K1, FluxOR thallium flux, B-score. B-score at 10 µM. Potassium voltage-gated channel subfamily KQT member 2 (Rattus norvegicus), O88943. AID 2156, 2009. 20 min; stronger effect = lower value. 310,000 compounds, 1.1% hits;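 active = fluorescence ratio B-score at most minus 3 library SDs, with starting brightness B-score within 2 library SDs, cut at about -5.5 in these data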
Target sequence (O88943 whole entry, looked up): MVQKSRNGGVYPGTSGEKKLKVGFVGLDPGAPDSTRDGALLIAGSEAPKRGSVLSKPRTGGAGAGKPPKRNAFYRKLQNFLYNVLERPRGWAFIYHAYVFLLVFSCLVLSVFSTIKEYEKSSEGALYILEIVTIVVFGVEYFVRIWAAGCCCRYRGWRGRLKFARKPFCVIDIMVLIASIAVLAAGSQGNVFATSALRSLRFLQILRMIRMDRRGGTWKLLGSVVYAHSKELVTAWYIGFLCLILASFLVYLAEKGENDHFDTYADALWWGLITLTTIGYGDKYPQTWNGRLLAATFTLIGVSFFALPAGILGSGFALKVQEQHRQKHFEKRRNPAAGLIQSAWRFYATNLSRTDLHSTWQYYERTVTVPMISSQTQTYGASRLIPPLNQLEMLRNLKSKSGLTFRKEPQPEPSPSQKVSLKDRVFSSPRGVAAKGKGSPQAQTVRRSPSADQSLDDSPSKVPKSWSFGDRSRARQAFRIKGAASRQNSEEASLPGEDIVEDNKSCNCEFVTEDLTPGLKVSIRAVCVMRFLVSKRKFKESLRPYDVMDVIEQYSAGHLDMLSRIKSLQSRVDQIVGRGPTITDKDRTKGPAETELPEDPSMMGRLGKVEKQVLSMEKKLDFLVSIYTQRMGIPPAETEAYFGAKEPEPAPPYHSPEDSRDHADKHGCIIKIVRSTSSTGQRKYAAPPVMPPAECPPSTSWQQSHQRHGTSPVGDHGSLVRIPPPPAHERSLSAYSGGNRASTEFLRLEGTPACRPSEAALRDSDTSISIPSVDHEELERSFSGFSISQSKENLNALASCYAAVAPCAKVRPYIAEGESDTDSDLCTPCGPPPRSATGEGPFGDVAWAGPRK
KCNQ2 enhance: potentiators of rat KCNQ2 potassium channel | Potassium voltage-gated channel subfamily KQT member 2 (Rattus norvegicus), O88943 | CHO-K1 KCNQ2, FluxOR thallium flux fluorescence; stronger effect = higher value | B-score at 10 µM | 310,000 compounds, 0.54% hits | AID 2239, 2010;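 active = fluorescence ratio B-score at least 3 SD of library B-scores, with initial fluorescence B-score within 3 of them, cut at about 5.3 in these data; same plate scores as AID 2156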;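 also: B-score of peak minus minimum over baseline fluorescence ratio after K+ and Tl+ stimulus; positive B-score means potentiation of KCNQ2 with more thallium influx and brighter signal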
KCNQ2 inh conf: rat KCNQ2 potassium channel inhibitors, confirmation, cell-based, thallium flux; shares compounds with KCNQ2 block; KCNQ2-expressing cells, inhibition; stronger effect = lower value; activity change, negative = inhibition, % at 10 µM; 1,000 compounds, 57% hits;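 also: 0% = vehicle wells and values are ratio percent relative to vehicle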
KCNQ1 spec: human KCNQ1 channel inhibition, counter-screen for KCNQ2 inhibitor project, cell-based, FluxOR thallium flux; shares compounds with KCNQ2 block; 1,000 compounds, 15% hits; activity change, negative = inhibition, % at 10 µM; KCNQ1-expressing cells, FluxOR thallium flux fluorescence; stronger effect = lower value; AID 493026, 2011;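 active = activity change at least 3 SD of negative controls below their mean in both duplicate wells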;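 also: CHO cells stably transfected with KCNQ1 and depolarized by potassium stimulus; peak minus minimum fluorescence over baseline after thallium addition; 0% = vehicle negative control and -100% = blank without thallium stimulus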
CHO parental ctr: thallium flux change in parental CHO cells, counter-screen for KCNQ2 inhibitor project. 1,000 compounds, 14% hits. shares compounds with KCNQ2 block. AID 493029, 2011. activity change, % at 10 µM. stronger effect = lower value;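 also: 0% = vehicle negative controls with stimulus buffer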
KCNQ2 patch conf: rat KCNQ2 channel inhibitors, confirmation, cell-based, automated patch clamp, single concentration; shares compounds with KCNQ2 block; KCNQ2-expressing cells, automated patch clamp current; calls only at 10 µM; 550 compounds, 49% hits; AID 588531, 2011
Starred values were filed as active, the others as inactive; i = inactive; x = no result shown; + = active, no number. Unless noted, no rule for the calls is given here.

SMILES	KCNQ2 block	KCNQ2 enhance	KCNQ2 inh conf	KCNQ1 spec	CHO parental ctr	others
O=C(NC1CCCC1)C(c1ccccn1)N(C(=O)c1csnn1)c1ccccc1Br (configuration not stated)	i	0.65	x	x	x
CC1CCN(c2cc(C#N)c(C#N)cc2[N+](=O)[O-])CC1	i	0.25	x	x	x
COc1ccc(/C(N)=N/OC(=O)CSc2ccc(C)cc2)cc1OC	-9.2*	-9.2	i	i	i
COc1ccccc1-n1cnnc1SCC(=O)c1ccc[nH]1	i	x	x	x	x
O=C(N1CCOCC1)C1(c2ccc(Cl)cc2)CCCC1	i	x	x	x	x
CCCn1c(=O)c(C(=O)NCc2ccccc2OC)c(O)c2ccccc21	-7.6*	-7.6	i	i	i
O=C(Cc1ccccc1F)Nc1ccc2c(c1)CCC2	i	5.2	x	x	x
Cc1cc(C)n(-c2nc3ccccc3nc2N2CCN(C(=O)c3ccc(Cl)cc3)CC2)n1	-8.4*	-8.4	-32%*	-30%*	-24%*	KCNQ2 patch conf=+
CS(=O)(=O)N(CC(=O)N1CCN(C(c2ccccc2)c2ccccc2)CC1)C1CCCCC1	i	2.1	x	x	x
CC(OC(=O)/C=C/c1ccccc1)C(=O)Nc1cccc(C#N)c1 (configuration not stated)	i	x	x	x	x
COc1cc2cc(C(c3nnnn3C3CCCC3)N(C)C3CCCCC3)c(=O)[nH]c2cc1OC (configuration not stated)	-9*	-9	-36%*	i	i	KCNQ2 patch conf=+
O=C(/C=C/c1ccc(Br)cc1)c1ccco1	i	x	x	x	x
NC1C2CN(c3nc4c(cc3F)c(=O)c(C(=O)O)cn4-c3ccc(F)cc3F)CC12 (configuration not stated)	i	x	x	x	x
Cn1nc(C(F)(F)F)c(/C=N/OC(=O)c2ccccc2)c1Cl	i	x	x	x	x
COc1ccc(/C=C/C(=O)c2ccccc2)cc1COc1ccc(F)cc1	-6.6*	-6.6	i	i	i
CCOC(=O)N1CCC(n2c(SCC(=O)N3CCC(C)CC3)nc3ccccc3c2=O)CC1	-7.8*	-7.8	i	i	i
CCc1c(C)sc2nc3c(C(=O)N4CCOCC4)cc(C(=O)c4cc(F)ccc4O)cn3c(=O)c12	-8.5*	-8.5	-24%*	i	i	KCNQ2 patch conf=+
Cc1cc(-c2ccc(C(C)C)c(S(=O)(=O)N3CCC(C)CC3)c2)on1	-8.4*	-8.4	-16%*	i	i	KCNQ2 patch conf=i
CC(C)c1ccc(NC2CCCN(C(=O)c3cccc4nccnc34)C2)cc1 (configuration not stated)	i	1.1	x	x	x
Cc1ccccc1OCCn1cc(C(=O)C(=O)N2CCOCC2)c2ccccc21	-8.5*	-8.5	-33%*	i	i	KCNQ2 patch conf=+
COc1cccc(C(=O)NCCS(=O)(=O)NCc2ccco2)c1	i	x	x	x	x
O=C(Nc1ccc(F)cc1)Nc1ccccc1N1CCCCC1	i	1.5	x	x	x
c1ccc(C2C/C(=N\N3CCOCC3)c3ccccc3O2)cc1 (configuration not stated)	i	x	x	x	x
Cc1ccc2c(c1)N(CCC(=O)NC1CCCCC1C)C(=O)CO2 (configuration not stated)	i	1.5	x	x	x
CCC(C)Sc1cccc(-c2nc3cc(C)ccn3c2NCc2ccccc2)c1 (configuration not stated)	-6.7*	-6.7	i	i	i
SMILES	KCNQ2 block	KCNQ2 enhance	KCNQ2 inh conf	KCNQ1 spec	CHO parental ctr	others
Cc1cc(C)nc(NC(=O)c2cc(-c3ccc4c(c3)OCO4)nc3ccccc23)c1	-7.7*	-7.7	-32%*	i	i	KCNQ2 patch conf=+
COc1cc(-c2nc3cccc(C)n3c2NCC2CCCO2)ccc1O (configuration not stated)	-8.6*	-8.6	i	i	i
O=C(/C=C/c1cn(CC(O)CN2CCCCC2)c2ccccc12)c1cccs1 (configuration not stated)	i	x	x	x	x
COc1ccccc1C(C)NCC(=O)NC(=O)NCc1ccco1 (configuration not stated)	i	x	x	x	x
CC(C)[C@H](NC(=O)c1ccccc1)C(=O)OCC(=O)NCCc1ccc(F)cc1	i	x	x	x	x
CCOc1ccc2c(c1)C(C)=CC(C)(C)N2S(=O)(=O)c1ccc(F)cc1	i	x	x	x	x
CC(C)=CCc1cc(-c2oc3cc(O)cc(O)c3c(=O)c2O)ccc1O	i	2.4	x	x	x
CCOC(=O)CNc1c(-c2ccccc2)nc2ccc(Cl)cn12	-7*	-7	-32%*	i	i	KCNQ2 patch conf=+
COc1ccc(CCC(=O)OCc2csc(CC(=O)Nc3ccccc3C)n2)cc1	i	x	x	x	x
CNC(=O)N(O)C1N(/N=C/c2ccc(SC)cc2)C(=S)SC1(C)C (configuration not stated)	i	x	x	x	x
COC(CNC(=O)c1ccc2c(c1)ncn2C1CCCCCC1)OC	i	1.4	x	x	x
Clc1ccc(CSc2cc3c(nn2)-c2ccccc2CC3)cc1	-10*	-10	-38%*	-41%*	-28%*	KCNQ2 patch conf=i
CCCCC(CC)COC1(c2ccccc2)OC(=O)c2ccccc21 (configuration not stated)	-9.7*	-9.7	-33%*	i	i	KCNQ2 patch conf=i
Cc1ccc(S(=O)(=O)N2CCN(C(=O)c3ccnn3C)CC2)cc1C	i	0.19	x	x	x
COCCNC(=O)CSc1ccccc1C(=O)NCC1CCCCC1	i	0.1	x	x	x
COc1cc(/C=N/N=C(N)N)ccc1OCc1ccccc1Cl	-10*	-10	-26%*	i	i	KCNQ2 patch conf=i
COc1ccc(CNC(=O)CN(c2ccccc2)S(=O)(=O)c2ccccc2[N+](=O)[O-])cc1	i	x	x	x	x
Cc1oc(-c2ccccc2F)nc1CS(=O)(=O)CC(=O)NCCCN1CC(C)CC(C)C1 (configuration not stated)	i	x	x	x	x
O=C(COC(=O)Cc1ccccc1F)NNC(=O)c1ccc([N+](=O)[O-])cc1	i	x	x	x	x
O=C(COC(=O)C1CCC(=O)N1)Nc1ccccc1Br (configuration not stated)	i	0.74	x	x	x
Cc1ccc(-c2nnc(N3CCN(C(=O)COc4ccccc4)CC3)c3ccccc23)cc1	-7.6*	-7.6	-27%*	i	i	KCNQ2 patch conf=+
CN(CCO)c1ccc(-c2n[nH]c(=O)c3ccccc23)cc1[N+](=O)[O-]	i	1.6	x	x	x
Cc1ccccc1OCC(O)CN(Cc1ccccc1O)C1CCCCC1 (configuration not stated)	-7.4*	-7.4	-28%*	i	i	KCNQ2 patch conf=+
Cc1noc(C)c1CSc1nc2[nH]ncc2c(=O)n1-c1ccccc1	i	x	x	x	x
Cc1ccc(NC(=O)c2ccc(OC(=O)c3ccco3)cc2)cc1	i	x	x	x	x
Cc1occc1C(=O)Nc1ccccc1NC(=O)c1ccoc1C	i	0.04	x	x	x
CCOC(=O)C1C(=O)C=C(c2ccc(C)cc2)CC1c1ccccc1 (configuration not stated)	-7.2*	-7.2	-26%*	i	i	KCNQ2 patch conf=i
